# Experimental data published in the supplement of paper PMC3334620.
# The full ranking holds about 33,000 sequences; the median of “E-score (-0.5 to 0.5)” is about -0.012, and the highest 2% start at about 0.27. The full list was thinned out, with the highest values kept by preference.
# Biological target: T1, Vhr1 (UniProt P40522)
# T1 sequence: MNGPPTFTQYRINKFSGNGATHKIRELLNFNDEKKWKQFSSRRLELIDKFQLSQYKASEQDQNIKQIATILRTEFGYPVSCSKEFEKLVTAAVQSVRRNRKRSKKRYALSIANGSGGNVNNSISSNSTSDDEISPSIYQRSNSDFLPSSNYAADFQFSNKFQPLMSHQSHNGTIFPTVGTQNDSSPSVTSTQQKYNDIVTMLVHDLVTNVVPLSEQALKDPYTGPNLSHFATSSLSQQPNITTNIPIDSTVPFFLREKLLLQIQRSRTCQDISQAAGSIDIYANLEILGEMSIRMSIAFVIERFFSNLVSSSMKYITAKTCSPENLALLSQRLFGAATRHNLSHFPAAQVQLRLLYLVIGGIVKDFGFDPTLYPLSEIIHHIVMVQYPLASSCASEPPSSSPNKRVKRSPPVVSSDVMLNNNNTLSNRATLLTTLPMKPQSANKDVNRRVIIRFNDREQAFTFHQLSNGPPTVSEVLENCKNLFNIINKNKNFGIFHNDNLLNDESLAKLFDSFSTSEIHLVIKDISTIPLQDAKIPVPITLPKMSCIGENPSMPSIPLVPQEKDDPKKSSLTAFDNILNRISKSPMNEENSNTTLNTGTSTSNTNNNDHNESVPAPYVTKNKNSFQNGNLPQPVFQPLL
# Experiment: PBM E-score (8-mer binding enrichment) (E-score (-0.5 to 0.5)); higher = stronger / more preferred TF binding
# Conditions: protein concentration: 200 nM; construct: GST-full length
# Experimental: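 Universal 'all 10-mer' protein binding microarrays (Agilent AMADID 015681) probed with GST-tagged S. cerevisiae TFs (full-length or DBD) made by in vitro transcription/translation (PURExpress), about 100-200 nM. Bound TF was detected with fluorescent anti-GST. Each ungapped 8-mer (which stands for itself and its reverse complement) is scored by the PBM enrichment score (E-score), a modified Wilcoxon-Mann-Whitney statistic from -0.5 to +0.5, computed with the Universal PBM Analysis Suite. Scale: above 0.35 generally sequence-specific binding.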
row,Sequence,PBM E-score
1,CCTCCGAC,-0.0621
2,AGGGAGTC,0.343
3,CTACATAC,0.0864
4,CGACTCCA,0.4
5,AATAGGGC,-0.124
6,CCTATCTA,-0.245
7,GCGTGTGA,0.104
8,AACTCGGA,0.0616
9,AACCCGTT,-0.0686
10,ATTGTGGG,0.156
11,ACACAGCC,0.232
12,CCCATGGA,0.0783
13,AACACACT,0.205
14,AATTGTTA,-0.0275
15,AGACACAT,0.0642
16,ATCATGCA,0.192
17,CAAATCAA,0.0775
18,GCATCCAC,0.0832
19,CGTGACTC,0.472
20,GATGATTA,0.337
21,ACCCGATG,0.137
22,AACCATGA,0.351
23,ACCGCGGG,0.312
24,TCTGTTCA,0.151
25,GGCTCAAC,-0.199

row,Sequence,PBM E-score
1,CGACAATA,0.0881
2,CTCACACC,0.0809
3,ACACGACA,0.0664
4,CAACCATC,0.0512
5,GCCTTAGA,-0.114
6,CGACTACC,0.22
7,AGCGAGTG,0.192
8,CCAGACAC,-0.0651
9,CTGCACAC,0.045
10,CTTAAGCC,-0.234
11,GGAATCAC,0.388
12,GGAGTCAA,0.354
13,ACCCTACC,0.00399
14,GGCTCCTA,-0.136
15,CTACCTCC,0.241
16,ACTCCCTA,0.063
17,ACCCACTC,0.282
18,GGCGTTAC,-0.119
19,CACCAGCC,0.143
20,AATGAGAC,-0.113
21,TACGAGCA,-0.0868
22,ATCGCAAT,0.157
23,TGGTCACA,0.035
24,GACTGGCA,-0.0149
25,GCCCACAC,0.069

row,Sequence,PBM E-score
1,GTTAATCA,0.296
2,CCAGTCAA,0.045
3,CATGATAA,0.108
4,CTAGAGGC,-0.341
5,AATTGAGA,-0.0698
6,ACTACACA,0.327
7,AGTCTGAC,0.148
8,AAGCCATT,0.0335
9,GCGAGTAA,0.2
10,CTGACTAA,0.359
11,CGACAGAG,0.0418
12,CCCACCCC,0.389
13,ACCACCCG,-0.0147
14,GCGAATCA,0.345
15,CCTGAATC,0.0923
16,CTCACCAA,0.265
17,ATACTGTA,0.224
18,ATGTGTTA,0.195
19,AGGAGGGA,-0.101
20,CGTCTCCA,0.149
21,ACCGAGTG,0.13
22,AGTCATTA,0.368
23,ACCTACGT,-0.0787
24,TATAGTCA,0.318
25,TCTCACCA,0.0878

row,Sequence,PBM E-score
1,AGTCAGAG,0.386
2,CAATCAAA,-0.008
3,GACTCCTC,0.4
4,CCCCGCCC,0.258
5,CATATCAG,-0.0382
6,ACACACGC,0.183
7,GGGCTTAC,-0.00595
8,AACTATTG,0.13
9,TGACAACA,0.115
10,AGTCAACT,0.144
11,ACAATATC,0.0645
12,CACCCTCC,0.276
13,CCGGCTCA,0.0508
14,GCGAACAC,-0.0481
15,CCTGACAA,0.0179
16,CCAGTCGC,0.13
17,AGAGTTTG,0.0245
18,AGGCCCGG,-0.234
19,ATGGTTCG,0.224
20,GCAGTCAA,0.0401
21,GCTAGCCA,-0.17
22,GTTGCCTA,-0.162
23,CTCACGCA,0.29
24,GTCATGTA,0.141
25,CCTCAGTA,-0.106

row,Sequence,PBM E-score
1,CGAGTCTC,0.0296
2,CATCGATG,0.302
3,GAAGATAA,-0.0175
4,GTCATGAA,0.257
5,AGAATTAA,-0.301
6,AGCGGGGA,-0.0182
7,GCACTACC,-0.0106
8,AACCATGC,0.234
9,AGTTAGTA,0.137
10,ACGACTTA,-0.0824
11,GCGGGGGA,-0.0987
12,CCATTGGG,-0.18
13,CATACTCA,0.285
14,ATTTTAGC,-0.141
15,GCAGCTCA,-0.254
16,AGTCATAA,0.344
17,CCTCTGCC,-0.286
18,AAGAATCA,0.222
19,GCAGCTAA,-0.106
20,AGTAGTTC,0.108
21,GCCATGAA,0.0605
22,AAAGATGC,-0.193
23,GATCATGC,0.0952
24,CCCTAGCC,-0.184
25,TTTATAAA,-0.0811

row,Sequence,PBM E-score
1,GAGTCGGA,0.416
2,ATACATAG,0.108
3,TCAATTGA,-0.0329
4,GTCACCCA,0.311
5,AGATCACC,-0.0605
6,GGACTCAA,0.143
7,AGATATAT,0.131
8,CGGAGTAA,0.0314
9,GAAATTTA,-0.157
10,ACAATCAC,0.275
11,ATTCAATA,-0.0197
12,CTTAATCA,0.214
13,TCTAGTCA,0.218
14,CTCATAAC,0.00985
15,CACCTGCA,0.0182
16,CTTCATGA,0.145
17,AATTGGCT,-0.0912
18,ATTGACTC,0.3
19,CGCGGGGA,0.292
20,CATGATTC,0.424
21,GAAGGATC,-0.0379
22,CGTCATGC,0.0219
23,CTGCCCCA,0.0236
24,GCACTCAC,-0.0104
25,GTCACGTA,0.13

row,Sequence,PBM E-score
1,AGCGCATA,-0.0303
2,CACGGTGC,0.0709
3,ATTAGCGA,0.142
4,GACGACTC,0.358
5,GTGTATCA,0.275
6,AAATCACA,0.0215
7,CCTCATTC,-0.0181
8,GAAAATTC,-0.274
9,CGGAGCGA,0.0369
10,GTCATCAC,0.229
11,AGAAGCGC,0.16
12,CCGACTCA,0.417
13,ATACCCAC,0.176
14,AGTGAGTG,0.00138
15,TAGGAGCA,-0.0685
16,CTCTAGCC,-0.167
17,ACCATGAC,0.307
18,CTATGAAC,0.107
19,CATCGATC,0.016
20,ACGATTAC,0.161
21,ATATTCTA,0.122
22,CTGAGTAC,0.175
